# A selection: hits, their analogues and other compounds. The true share with any hit is near 6.2%.
# RORgamma inh = inhibitors of mouse ROR gamma transcriptional activity; P51450; Drosophila S2 Gal4-RORgamma UAS-luciferase reporter, 20 h; Potency, µM (doses to about 53.6 µM), for inactives: at the top dose activity change, negative = inhibition, actives largely listed as inhibitors; 310,000 tested, 5.4% active; also: nearly all actives have a fitted effect of over 60% in size
# Target sequence (P51450 whole entry, looked up, the tested form may be a part): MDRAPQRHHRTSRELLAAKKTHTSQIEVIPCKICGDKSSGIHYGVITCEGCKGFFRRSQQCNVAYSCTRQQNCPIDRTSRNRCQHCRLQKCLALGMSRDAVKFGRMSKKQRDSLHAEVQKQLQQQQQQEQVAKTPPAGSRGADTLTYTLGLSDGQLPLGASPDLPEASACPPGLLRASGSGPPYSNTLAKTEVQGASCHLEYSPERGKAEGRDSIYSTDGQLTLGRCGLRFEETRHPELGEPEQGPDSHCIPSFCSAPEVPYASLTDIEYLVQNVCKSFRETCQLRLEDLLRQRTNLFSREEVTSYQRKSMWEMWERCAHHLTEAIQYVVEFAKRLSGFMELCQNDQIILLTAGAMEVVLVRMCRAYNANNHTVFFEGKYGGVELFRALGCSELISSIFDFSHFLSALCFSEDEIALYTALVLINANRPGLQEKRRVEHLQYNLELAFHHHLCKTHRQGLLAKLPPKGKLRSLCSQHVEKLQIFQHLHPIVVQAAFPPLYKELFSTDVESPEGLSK
#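 A Gal4/UAS one-hybrid system in insect cells: metallothionein-promoter Gal4–ROR gamma fusion plus Photinus luciferase reporter. Copper sulfate 700 uM final, 20 hr ambient incubation, luminescent detection after 10 min with reagent.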
# Gal4-VP16 FLuc = inhibits Gal4-VP16 luciferase reporter, ROR gamma counter-screen. Drosophila S2 Gal4-VP16 UAS-luciferase, luminescence, 20 h. Potency, µM (top dose mostly 53.6 µM), without a hit: top-dose activity, negative = inhibition, hits mostly inhibitors. 310,000 tested, 3.5% active;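 also: Gal4-VP16 expression switched on by copper sulfate through the metallothionein promoter; nearly all actives have a fitted effect of over 50% in size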
# Luc counter = blocks Kinase-Glo luciferase, a counter-screen artifact | 200,000 tested, 0.28% active | Kinase-Glo luciferase, ATP luminescence, 8 min | Q27757 | Potency, µM (top dose mostly 38.3 µM), inactives show at the top dose activity change, negative = inhibition, most hits filed as inhibitors; also: nearly all actives have a fitted effect of over 60% in size
#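 Recombinant Kinase-Glo luciferase, 10 uM ATP (linear range), luciferin; imidazole pH 7.2 / KCl / MgCl2 / Tween / BSA buffer; 8 min RT; luminescence.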
# * = called active by the depositor; u = inconclusive; x = not tested or not shown; [ ] = remark or other dose. Calls follow the shape of the dose curve; as a rule, active = well fitted curve in the direction sought with a large enough effect; inconclusive = small, poorly fitted or top-dose-only effect, or another doubt; inactive = no such curve, though single readings can be large; an effect the other way counts as inactive or inconclusive. % is scaled to controls: 0 for no effect and ±100 for the full control effect; potency is read from the fitted curve at half-maximal effect.
SMILES,RORgamma inh,Gal4-VP16 FLuc,Luc counter
Cc1ccc(Cl)cc1NC(=S)N(Cc1cccs1)C1CCCC1,18µM*,u,-2%
Nc1c(C(=O)c2ccccc2)sc2snc(SCC(=O)c3ccccc3)c12,11µM*,13µM*,-2%
CCOc1ccc(-c2nnc(SCC(=O)Nc3cc(C)on3)o2)cc1,u,-23%,12%
CCOc1ccccc1N1CCN(Cc2ccco2)CC1,-42%,-16%,-2%
Cc1nc(C(=O)NCC(=O)c2ccccc2)c(C(F)(F)F)o1,1%,1%,x
NC(=O)C1CCN(S(=O)(=O)Cc2ccccc2Cl)CC1,-1%,-2%,2%
Cn1c(=O)c2c(nc3n2CCCN3CCc2ccccc2)n(C)c1=O,-3%,0%,x
CCOP(=O)(NC12CC3CC(CC(C3)C1)C2)NC12CC3CC(CC(C3)C1)C2,-29%,0%,x
CCOc1ccc(C2C=C(c3ccc(F)cc3)Nc3ncnn32)cc1 (configuration not stated),13µM*,u,1%
O=C(CN1C(=O)CCS(=O)(=O)c2ccccc21)Nc1cccc(Cl)c1,u,0%,0%
CCCOC(=O)Cn1cnc2scc(-c3ccc(OC)cc3)c2c1=O,-20%,-5%,x
O=C(Nc1ccccc1)N(Cc1ccc(Cl)cc1)CC(O)C(F)(F)F (configuration not stated),-18%,u,4%
Cc1cccc(C)c1N1C(=O)CC(N2CCSCC2)C1=O (configuration not stated),3%,5%,x
Cc1ccc(/C=C/c2nc3ccccc3c(=O)[nH]2)cc1,2.5µM*,u,x
Cc1cc(C)nc(SCc2ccc(C(=O)N/N=C/C3CCCCC3)cc2)n1,-40%,0%,1%
O=C(COc1ccccc1Br)c1ccc(O)cc1O,10µM*,u,-2%
CCCn1c(C)nc2c(NCCO)nc(C)nc21,1%,9%,-8%
CN1CCN(c2ccnc(-c3cccc(NS(C)(=O)=O)c3)n2)CC1,-10%,-6%,0%
NC(=O)c1cc(NC(=O)CCCc2nc3ccccc3s2)cc(C(N)=O)c1,12%,4%,x
O=C(O)CCC(=O)Nc1ccc(C(=O)OC2CCCCC2)cc1,18µM*,u,2%
Cc1cc(NC(=O)CCCN2C(=O)/C(=C/c3ccccc3Cl)SC2=S)no1,-21%,-1%,x
CCOc1ccccc1Nc1nc(-c2sc(NC(=O)c3ccc([N+](=O)[O-])cc3)nc2C)cs1,6.3µM*,u,-3%
Cc1cc(C(=O)NC2=NCCS2)cs1,11µM*,u,-3%
C=C(C(=O)c1ccccc1)C(C)CC(=O)c1ccccc1 (configuration not stated),u,18µM*,6%
COc1ccccc1-c1cc(C(=O)N2CCCC2)no1,-29%,-5%,x
SMILES,RORgamma inh,Gal4-VP16 FLuc,Luc counter
Cn1c(C(=O)NCCCN2CCN(c3ccccc3F)CC2)cc2c(=O)[nH]c3ccccc3c21,15%,-21%,-6%
CC(=O)Nc1ccc2c(c1)OCCO2,-2%,2%,-2%
COc1ccc(OC)c(/C(O)=C/C(=O)C(=O)Nc2cc(C)cc(C)c2)c1,2.5µM*,18µM*,0%
CC(C)(C)c1ccc(C(=O)CC(=O)c2cc(Cl)ccc2O)cc1,11µM*,u,-6%
COc1ccc(Cl)cc1NC(=O)C1CCCN(c2ncnc3c2nc2n3CCCCC2)C1 (configuration not stated),-13%,5%,x
O=C(NCCc1ccccc1)/C(=C\c1cccc([N+](=O)[O-])c1)NC(=O)c1ccco1,u,0%,x
CC(C)CC(=O)NC(=S)Nc1ccc(S(=O)(=O)N2CCCC2)cc1,16µM*,-13%,-1%
O=C(NC1CCN(C(=S)Nc2ccccc2Cl)CC1)C1CCCCC1,-14%,-9%,x
Cc1cccc(Nc2nc(-c3ccc(O)cc3O)cs2)n1,4µM*,u,x
CN(C)C(=O)c1cc(C(=O)Cc2ccccc2)c[nH]1,9%,5%,x
CCCCCNCc1cccc(Br)c1,-10%,-11%,-5%
COc1ccc(C(=O)Nc2ccnn2C2CCN(C(=O)c3cccnc3)CC2)cc1,5%,1%,x
Cc1cccc(NC(=S)N2CCN(Cc3ccccc3)CC2)c1C,8.9µM*,u,x
COc1ccccc1NC(=O)N(Cc1ccc2c(c1)OCO2)Cc1nc2ccccc2c(=O)[nH]1,u,-24%,-4%
CCOc1cc(/C=N/NC(=S)Nc2ccccc2C(F)(F)F)ccc1OCC(=O)N1CCOCC1,1.4µM*,1.4µM*,1%
O=C(Nc1nccs1)c1ccc([N+](=O)[O-])cc1,8.9µM*,-7%,x
COc1ccc(/C=N/NC(=O)c2cc(C(C)(C)C)[nH]n2)cc1COc1ccc(F)cc1F,17%,1%,-1%
Cc1cc(=O)[nH]c(/N=C(\N)Nc2ccc(Cl)cc2)n1,x,x,-1%[7.66 µM]
